Counter-ions that a name gives are not always drawn. Values without a mark were called inactive.
tested on: NCI-H1688; experiment: inhibition of cell viability relative to untreated control (fraction); higher = stronger growth inhibition, active = 0.5 or more; details: 30 µM; 24 h
How it was run: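 Values are inhibition of cell viability expressed as a fraction, derived from viability normalised to untreated cells. NCI-H1688 small cell lung cancer cells in 96-well plates were exposed to a natural compound library (TargetMol) at 30 µM for 24 h at 37°C with 5% CO2, and Cell Counting Kit-8 absorbance at 450 nm was then read.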

Structure (SMILES) | inhibition of cell viability
NCCc1ccc(O)c(O)c1 [Dopamine hydrochloride] | 0.0465
OC[C@H]1O[C@H](OCC2O[C@@H](O)[C@H](O)[C@@H](O)[C@@H]2O)[C@H](O)[C@@H](O)[C@H]1O (some centres undefined) [Melibiose] | -0.13
C/C1=C2N=C(/C=C3N=C(/C(C)=C4\[N-]C(C(CC(N)=O)C4(C)CCC(=O)NCC(C)OP(=O)([O-])OC4C(CO)OC(n5cnc6cc(C)c(C)cc65)C4O)C4(C)N=C1C(CCC(N)=O)C4(C)CC(N)=O)C(CCC(N)=O)C\3(C)C)C(CCC(N)=O)C/2(C)CC(N)=O.[CH3-].[Co+3] (centres undefined) [Methylcobalamin] | 0.0835
Cc1coc2c1C(=O)C(=O)c1c-2ccc2c(C)cccc12 [Tanshinone I] | 0.929 (active)
CC(C)(O)CC[C@@H](O)[C@](C)(O)[C@H]1CC[C@@]2(O)C3=CC(=O)[C@@H]4C[C@@H](O)[C@@H](O)C[C@]4(C)[C@H]3CC[C@]12C [Ecdysterone] | -0.0294
N[C@@H](Cc1c[nH]c2ccc(O)cc12)C(=O)O [L-5-Hydroxytryptophan] | 0.0989
C[C@]12CCC(=O)C=C1CC[C@@H]1[C@@H]2[C@@H](O)C[C@@]2(C)[C@H]1CC[C@]2(O)C(=O)CO [Hydrocortisone] | 0.0716
COC(=O)c1ccc(O)c(OC)c1 [Methyl Vanillate] | -0.221
CCC(C)C(NC(=O)CNC(=O)C(CCC(N)=O)NC(=O)C1CCCN1C(=O)C(CC(=O)O)NC(=O)C(CCCNC(=N)N)NC(=O)C(NC(=O)C(NC(=O)C(N)CCCNC(=N)N)C(C)C)C(C)C)C(=O)NC(CCCNC(=N)N)C(=O)NC(C)C(=O)NC(Cc1c[nH]c2ccccc12)C(=O)NC(C(=O)NC(C)C(=O)NC(Cc1c[nH]c2ccccc12)C(=O)NC(CCCNC(=N)N)C(=O)NC(CC(N)=O)C(=O)NC(CCCNC(=N)N)C(=O)O)C(C)C (centres undefined) [Lysozyme] | 0.471

— the supplement of paper PMC11634586
